Results filed as inconclusive are left out. Unmarked numbers belong to inactive results. Activity calls are given as the source filed them. Calls follow the shape of the dose curve; as a rule, active = well fitted activation curve with a large enough effect in the repeat runs; inconclusive = weak or mixed curves; inactive = flat fitted curve, though single readings scatter.
% is scaled to controls: 0 for no effect and ±100 for the full control effect; potency is read from the fitted curve at half-maximal effect.

The experiment can be described thus: A CellTox Green Cytotoxicity Assay to monitor cytotoxicity in HepG2 cells - 8 hour (AID 1224890). Also: nearly all actives have a fitted effect of over 45% in size. As to conditions: CellTox Green fluorescence; series mostly up to 76.8 µM; cytotoxicity increase: at the top concentration. The source says: National Center for Advancing Translational Sciences [NCATS]
NIH Chemical Genomics Center [NCGC]
U.S. Environmental Protection Agency [EPA]
National Institutes of Environmental Health Sciences [NIEHS]
National Toxicology Program [NTP]
Cell-based models are critical for drug discovery. Determining the natural cytotoxic effects resulting from test compounds is an essential research activity. A CellTox Green Cytotoxicity Assay to monitor cytotoxicity in real time of continues cell culture during 40 hours of the compound treatment was used to screen Tox21 10K library compounds in HepG2 cells. CellTox Green Cytotoxicity Assay is a nonlytic, homogeneous, biofluorescent method to measure cytotoxicity in cell culture after experimental manipulation. The assay system uses a proprietary asymmetric cyanine dye that is excluded from viable cells but preferentially stains the dead cell's DNA. […] Viable cells produce no appreciable increases in fluorescence. Therefore, the fluorescence signal produced by the binding interaction with dead cell DNA is proportional to cytotoxicity.
The mixture of HepG2 cell suspension and reagents were dispensed at 600cells/6 ul/well in 1536-well tissue culture treated black solid bottom plates using a Multidrop dispenser. After the assay plates were incubated at a 37 C/5% CO2 incubator for 5 hours, 23 nL of compounds dissolved in DMSO, positive and negative controls was transferred to the assay plate by a pintool work station. The plates were incubated at 37 C for 40 hours. The fluorescence intensity were measured at 0h, 8h, 16h, 24h, 32h and 40h time points using ViewLux plate reader during compound treatment.
In the case of `CC(C)(c1ccc(O)cc1)c1ccc(O)cc1`, the “cytotoxicity increase” value is -4.2%. The same measure, in the same setting: with `Cc1cc(O)cc2c1O[C@](C)(CCC[C@H](C)CCC[C@H](C)CCCC(C)C)CC2` the figure was -7.33% [at 35.3 µM]; with `Cn1c(N)c(N=O)c(=O)n(C)c1=O`, 3.34%; with `CC/C=C\CCOC(C)=O`, 5.55%.

As for `CCC(C)C1CCCCC1=O` (stereo not given), the “cytotoxicity increase” value was 0.0102%. Same read-out and setting: with `Cc1c(NC(C)C)c(=O)n(-c2ccccc2)n1C` the figure was -0.922% [at 35.3 µM]; with `N=C(N)c1ccccc1`, -0.341%.

Regarding `CO[C@]12C[C@@H](COC(=O)c3cncc(Br)c3)CN(C)[C@@H]1Cc1cn(C)c3cccc2c13`, the Potency was 26.8 µM (active). Regarding `CCc1nccnc1CC`, the cytotoxicity increase is 4% [at 15.8 µM].

For `NCCc1cnc[nH]1`, the “cytotoxicity increase” value was 1.1% [at 35.3 µM].

On to `N#Cc1ccc(C2CCCc3cncn32)cc1` (stereo not given), for which the “cytotoxicity increase” value is -4.07% [at 35.3 µM]. As for `O=S(O)CO`, the “cytotoxicity increase” value is -5.03%.

As for `CC(=O)OCC(=O)[C@@]1(O)CC[C@H]2[C@@H]3CCC4=CC(=O)CC[C@]4(C)[C@H]3C(=O)C[C@@]21C`, the “cytotoxicity increase” value is -1.97% [at 35.3 µM].

As to `C=CCCCCCCCCC=O`, the “cytotoxicity increase” value is 0.375%.

For the molecule `CC(C)c1cc2c(cc1S(=O)(=O)O)[C@@]1(C)CCC[C@@](C)(C(=O)O)[C@@H]1CC2`, the “cytotoxicity increase” value is -4.53% [at 35.3 µM]. `NS(=O)(=O)c1ccccc1Cl`: the “cytotoxicity increase” value is 1.44%. The same measure, in the same setting: under `CCS(=O)(=O)c1ccc(OC)c(C(=O)OC)c1` stands -13.5% [at 35.3 µM]; under `CCCC(=O)O[C@]1(C(=O)CO)CC[C@H]2[C@@H]3CCC4=CC(=O)CC[C@]4(C)[C@H]3[C@@H](O)C[C@@]21C`, -15.3% [at 35.3 µM]; under `CC(=O)Nc1c(I)cc(I)c(C(=O)O)c1I`, -2.29% [at 35.3 µM]. On the same count and under the same terms, with `CCCCNC(=O)NCCCC` the figure was -3.94%.

In the case of `NC(=O)c1ccc(N)cc1`, the “cytotoxicity increase” value is -3.32%. With `CCc1cccc2c(CCO)c[nH]c12`, the “cytotoxicity increase” value was 4.9% [at 35.3 µM].

In the case of `CCN(Cc1ccncc1)C(=O)C(CO)c1ccccc1` (stereo not given), the “cytotoxicity increase” value is -4.92% [at 35.3 µM].

Regarding `Cc1c(O)cccc1O`, the “cytotoxicity increase” value was 3.67%. For the molecule `CN(C)CCCSc1ccccc1NC(=O)/C=C/c1ccccc1`, the Potency was 19 µM (active). As for `CC(=O)CC(C)C`, the “cytotoxicity increase” value is 2.78%. On the same count and under the same terms, with `CC(C)=CCCC(C)CC(=O)O` (stereo not given) the figure was 0.818%. Still for that read-out and setting: with `CC(=O)N(CC(O)CO)c1c(I)c(C(=O)NCCO)c(I)c(C(=O)NCC(O)CO)c1I` (stereo not given) the figure was -6.8% [at 35.3 µM]. The same measure, in the same setting: under `CCO/C([O-])=N/c1c[n+](N2CCOCC2)no1` stands -3.8% [at 35.3 µM]. For the molecule `NC(=O)c1ccc([N+](=O)[O-])cc1`, the “cytotoxicity increase” value is 0.206%. Same read-out and setting: under `COc1ccc(CCN(C)CCCC(C#N)(c2cc(OC)c(OC)c(OC)c2)C(C)C)cc1OC` (stereo not given) stands 3.3% [at 35.3 µM]. Consider `CCCCCSCCCCC`, for which the “cytotoxicity increase” value is 4.32%. Same read-out and setting: with `CC[N+](C)(C)c1cccc(O)c1` the figure was -14.9% [at 35.3 µM]. On the same count and under the same terms, under `COC(=O)CCSCCC(=O)OC` stands -1.98%.

As for `CCc1ccc(O)c(OC)c1`, the “cytotoxicity increase” value was -6.96%. Same read-out and setting: under `CCCCC/C=C\CCC=O` stands -13.9%; under `O=Cc1cccc([N+](=O)[O-])c1`, -4.14%; under `CO/N=C(/C(=O)N[C@@H]1C(=O)N2C(C(=O)OCOC(=O)C(C)(C)C)=C(C)CS[C@H]12)c1csc(N)n1`, 8.74% [at 35.3 µM].

Take `CCCCCCCCCCCC`: the “cytotoxicity increase” value is -2.93%. `COC(=O)C1=C(C)NC(C)=C(C(=O)OC)C1c1ccccc1[N+](=O)[O-]`: the Potency entry was “inactive”.

The values above are taken from PubChem BioAssay (Tox21).
